HT1080-NT tox – qHTS for induction of synthetic lethality in tumor cells producing 2HG: qHTS for the HT-1080-NT fibrosarcoma cell line | HT-1080-NT fibrosarcoma viability, CellTiter-Glo ATP luminescence, 48 h | Potency, µM (series often up to 46.1 µM), for the others: top-dose activity, negative = less viability, usual class: cytotoxic | 360,000 compounds, 1.6% hits;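 note: NT is the 2HG producing partner of a matched IDH1 knockdown line; 0% = DMSO-treated cells and -100% = media-only wells without cells; nearly all actives have a fitted effect of over 55% in size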
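A 48-hour cytotoxicity screen used HT-1080-NT cells plated 2 hours before compound delivery. ATP-based CellTiter-Glo luminescence measured viability, normalized to DMSO and no-cell controls.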
MCF10A rereplic – A quantitative high throughput screen for small molecules that induce DNA re-replication in MCF 10a normal breast cells | Potency, µM (titrated, usually from 46.1 µM), without a hit: at the top dose activity, positive = re-replication, most hits filed as activators | 350,000 compounds, 2.9% hits | AID 624296, 2012 | MCF 10A DNA re-replication, Hoechst nuclear intensity, 48 h; note: % of control where 0% means no effect; nearly all actives have a fitted effect of over 50% in size
SW480 rerep – A quantitative high throughput screen for small molecules that induce DNA re-replication in SW480 colon adenocarcinoma cells | SW480 DNA re-replication, Hoechst DNA content imaging, 48 h | Potency, µM (highest dose often 46.1 µM), for inactives: at the highest dose re-replication activation, most hits filed as activators | 340,000 compounds, 1.8% hits | AID 624297, 2012; note: % of control where 0% means no effect; nearly all actives have a fitted effect of over 55% in size
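Compounds, transferred as 23 nL by pin tool, were incubated with cells for 48 hr; DNA content per nucleus was then quantified by Hoechst staining and fluorescence plate imaging.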
KB-V1 cytotox – qHTS assay for MDR1-selective chemotherapeutics: Primary screen using the drug-selected MDR subline cells KB-V1; KB-V1 MDR cells viability, CellTiter-Glo, 72 h; Potency, µM (doses to about 46.1 µM), usual class: cytotoxic; AID 1347076, 2019; 400,000 compounds, 3.4% hits; note: % is set by controls: 0 for no effect and ±100 for the full control effect; nearly all actives have a fitted effect of over 60% in size
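KB-V1 cells (P-gp-expressing MDR subline of KB-3-1) in phenol-red-free DMEM with 10% FBS were exposed to library compounds over a concentration series for 72 h at 37 degrees C. Viability read by CellTiter-Glo luminescence; concentration-effect curves fitted after normalization.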
HT1080 IDH1KD tx – qHTS for induction of synthetic lethality in tumor cells producing 2HG: qHTS for the HT-1080-IDH1KD cell line | 360,000 compounds, 2% hits | HT-1080 IDH1 knockdown viability, ATP luminescence, 48 h | Potency, µM (doses to about 46.1 µM), inactives show at the top dose activity, negative = toxicity, most hits filed as cytotoxic;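 note: 0% = DMSO wells and -100% = cell-free medium wells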
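CellTiter-Glo luminescence after 48 h compound exposure at 37 degrees C of IDH1-knockdown HT-1080 cells in 5% FBS RPMI. %Activity scaled between DMSO wells and cell-free media wells, with curves fitted and assigned curve classes.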
KB-3-1 cytotox – qHTS assay for MDR1-selective chemotherapeutics: Primary screen using the parental adenocarcinoma cell KB-3-1. KB-3-1 viability, CellTiter-Glo ATP luminescence, 72 h. Potency, µM (highest dose often 46.1 µM), actives largely listed as cytotoxic. 400,000 compounds, 1.4% hits; note: % is set by controls: 0 for no effect and ±100 for the full control effect; nearly all actives have a fitted effect of over 60% in size
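Parental KB-3-1 viability, qHTS format: 72 h compound exposure, 37 °C; CellTiter-Glo; media-only wells and DMSO plates as controls; concentration-effect fits on corrected data.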
Starred values were filed as active, the others as inactive; i = inactive; ? = inconclusive; nt = no result shown; ! = a repeat was not active; [ ] = dose if it differs, or a comment. In the library only some 8% were active in any assay of this set; here they are far more common. Calls come from the whole dose curve; as a rule, active = well fitted curve in the direction sought with a large enough effect; inconclusive = small, poorly fitted or top-dose-only effect, or another doubt; inactive = no such curve, though single readings can be large; an effect the other way counts as inactive or inconclusive. Potency is the fitted concentration of half-maximal effect.

SMILES	HT1080-NT tox	MCF10A rereplic	SW480 rerep	KB-V1 cytotox	HT1080 IDH1KD tx	KB-3-1 cytotox
COc1ccc(/C=N\NC(=O)c2ccccc2OC)cc1COc1ccccc1C	-7.6%	12.3%	1.8%	i	-0.7%	i
CC1(C)Oc2ccc(C(=O)N3CCCC3)cc2N(CC(=O)NCc2ccccc2)C1=O	-1.7%	-7.9%	-1.9%	i	3.5%	i
CCCn1c(=O)c(C(=O)NNC(=O)c2ccc(Cl)cc2Cl)c(O)c2ccccc21	-6.4%	-0.4%	-1.5%	i	0.0%	i
COCCNc1nc(-c2ccccc2CO)c2sc(-c3ccccc3)cc2n1	?	nt	nt	20.6µM*	0.92µM*	5.8µM*
COc1ccc(OC)c(/C=C2\S/C(=N/NC(=O)c3ccc4ccccc4c3)NC2=O)c1	0.4%	16.4µM*	1.6%	i	5.3%	i
O=C(Cc1ccc(NC(=O)N2CCCCc3ccccc32)cc1)NCc1ccccc1	nt	nt	nt	i	nt	i
C/C(CCN1CCCCc2nc(C)c(C)cc21)=N\O[C@@H](C)CN1CCCCc2nc(C)c(C)cc21	nt	23.1µM*	?	nt	nt	nt
C/C(=N\NC(=S)NCc1ccccc1)c1cccc(Br)c1	-23.3%	-1.2%	-7.8%	?	?	i
COc1ccc(NC(=O)c2ccco2)cc1NC(=O)COc1cc(C)ccc1C(C)C	nt	nt	nt	?	nt	i
CC1(C)Cc2c(sc(NC(=O)COc3cccc4ccccc34)c2C#N)C(C)(C)N1	9.2µM*	16.4µM*	?	i	14.6µM*	?
O=C(COc1ccc(F)cc1)N(c1ccccn1)C1CCCCC1	1.2%	11.4%	-73.4%	20.6µM*	17.0%	i
COc1cccc(Nc2nc3ccc(C(=O)c4ccccc4)cc3n3c(C)nnc23)c1	nt	nt	nt	i	nt	i
CCc1ccc2nc(SCC(=O)N3CC(=O)Nc4ccccc43)c(C#N)cc2c1	?	8.2µM*	?	6.51µM*	5.8µM*	5.17µM*
CC1CCN(S(=O)(=O)c2cc(C(=O)Nc3ccc(Br)cc3F)n(C)c2)CC1	nt	nt	nt	i	nt	i
COc1ccc(NC(=O)CCS(=O)(=O)c2ccccc2Cl)cc1S(=O)(=O)Nc1ccc(Cl)cc1	?	16.4µM*	?	?	?	i
O=C(CNS(=O)(=O)c1ccc(Br)s1)N1CCCC1	5.8%	6.3%	2.1%	i	8.1%	i
CCOC(=O)c1[nH]c(C)c(C(=O)c2ccc(C)cc2)c1C	1.78µM*	1.46µM*	5.17µM*	1.46µM*	1.26µM*	i
COc1ccc(-c2cc(C(F)(F)F)nc(N3CCOCC3)n2)cc1OC	0.5%	?	11.5%	?	1.5%	i
Cc1cc(Cl)ccc1NC(=O)CN1C(=O)C(=O)c2ccccc21	nt	nt	nt	i	nt	i
N#C/C(=C\c1ccc(-c2ccccc2)cc1)c1nc(-c2ccco2)cs1	22.3%	23.1µM*	1.0%	i	26.6%	i
CCOC(=O)c1sc(NC(=O)c2ccc(OC(C)=O)cc2)nc1C	-25.6%	-0.2%	14.8%	10.3µM*	29.1µM*	?
C=CCNC(=O)/C(=C\c1ccc2c(c1)OCO2)NC(=O)c1ccc(Br)cc1	-7.7%	-4.7%	-84.9%	23.1µM*	-2.9%	i
COc1ccc(/C=c2\s/c(=C/C(=O)c3ccc(C)cc3)[nH]c2=O)c(OC)c1	-0.5%	4.11µM*	?	i	-4.8%	i
COc1cc2nc(SCC(=O)Nc3cccc(C)c3)n3nc(CCn4c(C)nc5ccccc54)nc3c2cc1OC	nt	nt	nt	i	nt	i
CCN(CC)S(=O)(=O)c1ccc(C(=O)NCCSc2c(-c3ccccc3)[nH]c3ccccc23)cc1	nt	nt	nt	i	nt	?
SMILES	HT1080-NT tox	MCF10A rereplic	SW480 rerep	KB-V1 cytotox	HT1080 IDH1KD tx	KB-3-1 cytotox
c1ccc(-c2cc3nc(NCC4CC4)nc(NCC4CCCCC4)c3s2)cc1	3.26µM*	nt	nt	?	4.61µM*	?
CCS(=O)(=O)N1CC(=O)N(c2ccc(C)c(C)c2)C(C)(C(=O)NC2CCCCC2)C1 (centres undefined)	nt	nt	nt	i	nt	i
Cc1ccccc1C(=O)c1c[nH]c(C(=O)N2CCN(c3ccccc3F)CC2)c1	-24.7%	22.2%	13.2%	i	?	i
Cn1c(=O)c2c(ncn2C[C@@H](O)CO)n(C)c1=O	nt	-2.0%[20.6 µM]	0.4%[20.6 µM]	nt	nt	nt
COCCn1c(SCc2csc(-c3ccccc3)n2)nc2ccccc21	?	-3.5%	2.9%	8.2µM*	-27.6%	16.4µM*
COc1cccc(C(=O)Nc2ccc3c(c2)CCCN3C(=O)c2cccs2)c1OC	?	17.8%	-26.1%	?	?	9.2µM*!
CC/C(=C\c1ccc(C(=O)OC)cc1)c1cc(OC)cc2oc3ccccc3c12	nt	nt	nt	i	nt	i
NC[C@@H]1O[C@H](O[C@H]2[C@H](O)[C@H](O[C@@H]3O[C@H](CO)[C@@H](O)[C@H](N)[C@@H]3O)[C@@H](N)C[C@H]2N)[C@@H](O)[C@H](O)[C@@H]1O	nt	0.5%[20.6 µM]	-3.1%[20.6 µM]	nt	nt	nt
COc1ccccc1NC(=O)CSc1nc2c(oc3ccccc32)c(=O)n1-c1ccc(C)cc1	nt	nt	nt	?	nt	i
C=CCNC(=O)/C(C#N)=C/c1c(N(Cc2ccccc2)Cc2ccccc2)nc2ccccn2c1=O	-4.6%	5.4%	20.1%	18.4µM*	-29.1%	i
CN(C)c1ccc(CNC(=O)C2CCCN(S(=O)(=O)c3ccc4c(c3)oc(=O)n4C)C2)cc1 (centres undefined)	nt	nt	nt	i	nt	i
CCOc1ccccc1NC(=O)Cn1c(=O)n(-c2ccccc2)c(=O)c2c1c1cc(C)ccc1n2C	nt	nt	nt	i	nt	i
CC1(C(=O)Nc2ccc3c(c2)OCCO3)CCN1C(=O)Cc1ccc(-c2ccccc2)cc1 (centres undefined)	?	nt	nt	18.4µM*	?	?
Cc1nn(C)c(C)c1CNC(=O)/C=C/c1ccccc1F	-1.3%	-1.9%	-151.4%	18.4µM*	2.6%	i

Screening data deposited in PubChem BioAssay by National Center for Advancing Translational Sciences (NCATS).
